# Hits are enriched below; roughly 15% of the tested compounds scored in any of these assays.
# HCV inh: qHTS Assay for Inhibitors of Hepatitis C Virus (HCV) | Huh7.5.1 HCVcc-Cre infection, luciferase reporter, 44 h | actives 3.4% (n = 340,000) | AID 651820, 2012 | Potency, µM (series often up to 41.8 µM), without a hit: at the top dose activity change, negative = inhibition, most hits filed as inhibitors; also: potency is read from the fitted curve at half-maximal effect; % is scaled to controls: 0 for no effect and ±100 for the full control effect
#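 Antiviral activity was scored by luciferase reporter output from cells infected with HCVcc-Cre (~0.5 moi) in presence of compound, 44 h infection period, cells seeded 1,000/well 4 h prior.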
# Pf growth 96h: Primary qHTS for delayed death inhibitors of the malarial parasite plastid, 96 hour incubation; P. falciparum luciferase reporter growth, 96 h; Potency, µM (doses to about 28.7 µM), for the others: at the top dose activity change, negative = inhibition, actives largely listed as inhibitors; actives 6.9% (n = 320,000); also: potency is read from the fitted curve at half-maximal effect; % is scaled to controls: 0 for no effect and ±100 for the full control effect
#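 P. falciparum expressing integrated firefly luciferase grown in erythrocytes (2% hematocrit, 0.05% parasitemia final) with compounds for 96 hours at 37 C, 5% CO2. Growth inhibition read as loss of luminescence after adding luciferase detection reagent.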
# HCMV antiviral: qHTS Assay for inhibitors of the human cytomegalovirus (HCMV). HFF cells, HCMV-luciferase reporter, 72 h; hits give low values. activity change, negative = inhibition, % at 57.5 µM. actives 4.5% (n = 410,000); in the data active = activity change below about -60%; inconclusive = no clear call, values can overlap the other calls; inactive = above about -39%; also: % is scaled to controls: 0 for no effect and ±100 for the full control effect
#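 Compounds were evaluated in HFFs infected with an HCMV luciferase reporter virus (MOI 1 PFU/cell). Luciferase in lysates collected 72 h post infection served as the replication measure.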
# SARS PLpro yeast: qHTS of Yeast-based Assay for SARS-CoV PLP; S. cerevisiae expressing SARS-CoV PLpro, growth rescue; actives 0.19% (n = 330,000); Potency, µM (series often up to 32.9 µM), for the others: at the highest dose activity, positive = growth rescue, actives largely listed as activators; AID 485353, 2010; calls by dose curve; also: potency is read from the fitted curve at half-maximal effect; 0% is about no effect; nearly all actives have a fitted effect of over 55% in size
# Sm TGR inh: qHTS Assay for the Inhibitors of Schistosoma Mansoni Peroxiredoxins; actives 3% (n = 360,000); Potency, µM (highest dose often 114 µM), for inactives: top-dose activity change, negative = inhibition, usual class: inhibitors; purified TGR, DTNB reduction, TNB absorbance 405 nm; also: potency is read from the fitted curve at half-maximal effect; % is scaled to controls: 0 for no effect and ±100 for the full control effect; nearly all actives have a fitted effect of over 60% in size
#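 TGR 20 nM + NADPH 100 uM (dispensed conc.), cpd preinc 15 min RT; start with NADPH (500 uM addition) then DTNB (15 mM addition). Kinetic TNB absorbance, 405 nm filter. Four-parameter Hill fit across titration.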
# Pf growth 48h: Primary qHTS for delayed death inhibitors of the malarial parasite plastid, 48 hour incubation | P. falciparum luciferase growth in erythrocytes, 48 h | Potency, µM (series often up to 28.7 µM), inactives show top-dose activity change, negative = inhibition, most hits filed as inhibitors | actives 5.9% (n = 310,000) | AID 504832, 2011; also: potency is read from the fitted curve at half-maximal effect; % is scaled to controls: 0 for no effect and ±100 for the full control effect
#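 First compound was added to culture medium, then infected red cells at 0.1% parasitemia and 2% hematocrit (final). After incubation at 37 C under 5% CO2, luciferase detection reagent was dispensed and light output recorded.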
# * hit, by the source's call; ? = inconclusive; . = no result shown; ! = not confirmed by another sample; [ ] = dose if it differs, or a comment. Unless noted, calls follow the shape of the dose curve; as a rule, active = well fitted curve in the direction sought with a large enough effect; inconclusive = small, poorly fitted or top-dose-only effect, or another doubt; inactive = no such curve, though single readings can be large; an effect the other way counts as inactive or inconclusive.
SMILES,HCV inh,Pf growth 96h,HCMV antiviral,SARS PLpro yeast,Sm TGR inh,Pf growth 48h
O=C(CCCN1C(=O)/C(=C/c2cccs2)SC1=S)Nc1cccc(O)c1,?,24%,-100*,-2%,13%,?
COC(=O)[C@@H]1[C@@H](CO)[C@@H]2Cn3c(ccc(Br)c3=O)[C@H]1N2C(=O)CN(C)C,.,.,19,.,.,.
Cc1sc2nc(N3CCOCC3)[nH]c(=O)c2c1-c1ccccc1,9%,-27%,2,6%,-6%,-1%
CC1CC(C)CN(S(=O)(=O)c2ccc3c(c2)CC(C)N3C(=O)C2CC2)C1 (stereo unspecified),-5%,?,?,-31%,-1%,?
CCOc1cccc(N)c1,-6%,?,.,0%,-9%,?
COC(=O)c1ccccc1NC(=O)C1CCN(C(=O)c2ccc(OC)cc2)CC1,4%,12µM*,-4,4%,6%,0%
COc1ccccc1NC(=O)c1cccnc1,-16%,-1%,25,.,3%,23%
CC(C)CNC(=O)c1ccccc1NC(=O)Nc1ccccc1,-27%,10µM*,-7,6%,2%,.
Cc1ccc(/C=C/C(=O)O)cc1S(=O)(=O)N1CCc2ccccc2C1,15%,13%,?,10%,4%,-32%[1.15 µM]
CC(=O)OCCCNc1cc(SCc2ccco2)c2nonc2c1[N+](=O)[O-],0%,2.3µM*,10,18%,7.1µM*,2%
Cn1cc([N+](=O)[O-])c(C(=O)Nc2ccc(C(=O)N3CCCCC3)cc2)n1,-6%,-10%,-34,-2%,8%,9%
Nc1c(C(=O)NCc2ccccc2)c2nc3ccccc3nc2n1-c1ccc2c(c1)OCO2,-13%,?,-77*,0%,?,-85%
COc1ccccc1C(c1nnnn1CS(=O)(=O)c1ccc(C)cc1)N1CCSCC1 (stereo unspecified),1%,100%,-13,-1%,0%,9.3µM*
Cn1c(=O)c([N+](=O)[O-])c(Cl)c2ccccc21,7.9µM*,-3%,-71*,-7%,0.45µM*,-7%
CCCCC(CC)CN=C(N)NC(N)=NCCCCCCN=C(N)NC(N)=NCC(CC)CCCC (stereo unspecified),?,0.066µM*!,.,.,-18%,0.23µM*
Cc1cccc(Oc2ccc(S(=O)(=O)N3CCCCC3)cc2N)c1,13µM*,8%,-34,-6%,-2%,?
COC(=O)c1ccc(CSc2nc(N3CCOCC3)c3c(c2C#N)CC(C)(C)OC3)o1,8%,157%[5.75 µM],17,7%,7%,8.3µM*
CCc1ccc(NC(=O)c2cc3c(COC(C)=O)cnc(C)c3oc2=O)cc1,.,.,10,.,1%,.
COc1cccc(/C=C2\SC(=O)N(CCC(=O)NC3CCS(=O)(=O)C3)C2=O)c1 (stereo unspecified),-1%,9.3µM*,2,-1%,-12%,-3%
CSc1nc(-c2ccc(C)cc2)nc(C(Cl)Cl)n1,3.2µM*,67%,.,-5%,6%,6%
CCOC(=O)CSc1nc2ccccc2c(=O)n1CC1COc2ccccc2O1 (stereo unspecified),2.5µM*,-6%,-8,0%,9%,2%
S=c1[nH]c(-c2ccccc2)cn1/N=C/c1cccs1,1%,12µM*,-30,-1%,7%,?
Clc1ccc(N=c2ssnc2Cl)cc1,11%,?,-27,-91%,?,-6%
Cc1cc(C)cc(Cn2cc(CN3CC(N4CCN(CCO)CC4)CS3(=O)=O)nn2)c1 (stereo unspecified),.,.,-29,.,.,.
CCOCCCNC(=O)c1ccc2c(c1)ncn2-c1cccc(C)c1,?,77%,-33,7%,?,-17%
SMILES,HCV inh,Pf growth 96h,HCMV antiviral,SARS PLpro yeast,Sm TGR inh,Pf growth 48h
Brc1ccc(-n2cc(-c3ccccc3)c3c(NN4CCOCC4)ncnc32)cc1,?,?,?,-4%,0%,4%
CCOc1cc(S(=O)(=O)N(CC)CC)c(OCC)cc1-n1cnnn1,-25%,-2%,-13,5%,5%,1%
COc1ccc(NC(=O)CSc2ccccc2)cc1S(=O)(=O)N1CCOCC1,-12%,12µM*,4,-4%,2%,-14%
C[C@H](CO)N1C[C@H](C)[C@@H](CN(C)C(=O)Nc2ccc3c(c2)OCO3)Oc2ccc(NC(=O)Nc3ccc4c(c3)OCO4)cc2C1=O,-19%,.,-2,-4%,.,.
COc1ccc(-c2nc3scc(CCNS(=O)(=O)c4cccs4)n3n2)cc1,.,.,?,.,5%,.
COCCN(CC(=O)Nc1cccc(C)c1C)C(=O)c1oc2c(Cl)cccc2c1C,?,?,0,-1%,-3%,9.3µM*
COc1ccc(C(=O)N/N=C(\C)c2ccccn2)cc1OC,?,51%,-112*,7%,-1%,?
O=C(NCc1cccnc1)Nc1ccc(F)cc1F,3%,?,45,.,2%,43%
O=C(NCc1ccccc1)c1ccccc1NC(=O)C1CCCCC1,?,12%,-4,-9%,3%,?
CCC(=O)Oc1ccc(C/C(=N\O)c2ccc(O)cc2O)o1,?,?,-8,1%,7.9µM*,0%
Cc1noc(C)c1NC(=O)N(C)C[C@H]1Oc2ccc(NC(=O)Cn3cnnn3)cc2C(=O)N([C@H](C)CO)C[C@@H]1C,-3%,.,-15,1%,.,.
COc1cccc(OCC(=O)NNC(=O)C(=O)N2CCCC2)c1,31%,-5%,12,15%,-18%,15%
COc1cccc(C2=NNC(=NCc3ccccc3)SC2)c1,-21%,0%,16,-2%,-30%,?
Cc1cc(C)cc(N(C(=O)c2ccccn2)C(C(=O)NC2CCCCC2)c2cccs2)c1 (stereo unspecified),-3%,?,?,0%,-21%,?
CC(C)(C)OC(=O)C[C@H]1C/C=C\C[C@H](CC(=O)N(CCO)Cc2ccccc2)C(=O)N[C@@H](Cc2ccccc2)COC1=O,-8%,.,-27,5%,.,.
O=C(CSc1ccc2nnc(-c3ccccn3)n2n1)Nc1ccc2c(c1)OCO2,-3%,1.9µM*,6,6%,1%,3.7µM*
Cc1ccc(S(=O)(=O)Cc2nc(-c3ccc(C(=O)NCc4ccccc4F)cc3)oc2C)cc1,.,.,.,.,7.9µM*,.
CCCN1CCc2c(sc(NC(=O)c3ccc(S(=O)(=O)N(C)c4ccccc4)cc3)c2C(N)=O)C1,?,9.3µM*,.,-2%,-19%,9.3µM*

# Bioassay records as filed in PubChem.
